Molecules are shown by their SMILES. A number with no mark means an inactive call. Records with an inconclusive call do not appear. Activity calls are given as the source filed them.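 How the source made its calls, unless noted: active means viability at or below 27.92% in each of two runs, the all-compound median minus 4 SD; inconclusive means no clear call, values can overlap the other calls; inactive means the rest.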

Broadly, the viability is a read-out of living cells in per cent, often relative to untreated cells. Usually inhibition stands for the relative decrease from the control value, in per cent.

A short description of assay [1]: OD615 S. cerevisiae growth inhibition, permissive medium, pilot counter-assay, permissive growth control for S. cerevisiae lifespan shortening project (AID 705;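 active means growth inhibition above 25% in both replicates, a cutoff set 3 SD above the mean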). The conditions noted are these: OD615, 24 h, at 10 µM, stronger effect = higher value.
A short description of assay [2]: Restrictive medium S. cerevisiae growth inhibition, OD615, pilot screen of yeast lifespan reduction project, restrictive growth control (AID 706;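 active means growth inhibition above a set limit, 3 SD over mean compound inhibition, in both replicates, cut at about 43% in these data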;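 further: modified DeaD lifespan yeast strain shifted to restrictive glucose medium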). To be noted: OD615, 48 h, at 10 µM, stronger effect = higher value.
A short description of assay [3]: viability gain of MRP-1-high H69AR cells under doxorubicin, pilot screen, MRP-1 activator project, CellTiter-Glo, duplicate (AID 807;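 active means viability increase at or above a cutoff of the median across tested compounds plus 3 SD, cut at about 8.5% in these data, passing the limit was not always enough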;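 further: compound pretreatment 18-22 h then 72 h combined with doxorubicin; 0% = doxorubicin alone and 100% = vehicle without doxorubicin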). To be noted: H69AR viability with doxorubicin, CellTiter-Glo luminescence; at 10 µM; stronger effect = higher value. Background: Cellular ATP, detected with luciferase, serves as a proxy for viable cell number.
Assay [4] is described as follows: growth suppression of beta-catenin knockout HCT116, pilot screen, human colon tumor cells (AID 823;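 active means cell viability at or below a set limit in both duplicate runs, the limit being the all-compound median minus 4 SD, cut at about 23% in these data, passing the limit was not always enough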;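 further: 0% = wells killed by 20 µM Hyamine and 100% = untreated DMSO cell wells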). To be noted: CellTiter-Glo, 60 h, at 10 µM, stronger effect = lower value.
Assay [5] is described as follows: growth suppression of PTEN-deleted HCT116, pilot screen, cell-based, HCT116 clonal line, CellTiter-Glo (AID 824).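 Further: 0% = 20 µM Hyamine control and 100% = vehicle cell control.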 The conditions noted are these: 60 h, at 10 µM, stronger effect = lower value.
Assay [6] can be described thus: inhibitors of the yeast RAM network, pilot screen, dse1pr::URA3 reporter, 5-FOA selection (AID 869;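 active means inhibition over a set limit, the all-compound mean plus 3 SD, in both replicate runs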;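 further: 0% = DMSO wells with no growth and 100% = 10 µM 1-NA-PP1 with full growth; RAM network block rescues cells from 5-FOA so hits raise OD615 growth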). To be noted: S. cerevisiae dse1pr::URA3 5-FOA growth, OD615, 2 d; at 10 µM; stronger effect = higher value; strain carries analog-sensitive mutant Cbk1 kinase.

As for `COc1ccc(C)cc1NC(=O)CSc1nnc(-c2ccccn2)n1Cc1ccco1`, the results for the growth inhibition in assay [1] and in assay [2] were -2.92% and 7.74%, respectively. Moreover, the viability increase in assay [3] is -2.4%. Moreover, the values for the viability in assay [4] and in assay [5] were 95.7% and 88.2%, respectively. For the same compound, the inhibition in assay [6] was 1%.

As for `COc1cc2c(cc1OC)C(C)N(C(=O)c1cc3ccccc3o1)CC2` (stereo unspecified), the results for the growth inhibition in assay [1] and in assay [2] were -11.9% and 10.2%, respectively. Moreover, the viability increase in assay [3] is -3.13%. Moreover, the viability in assay [4] was 37.3%; in assay [5] it was 42.7%. Further, the inhibition in assay [6] was 1.52%.

Regarding `CCOC(=O)C1CCCN(C(=O)CCCn2nc(C)n3c(cc4sccc43)c2=O)C1` (stereo unspecified), the values for the growth inhibition in assay [1] and in assay [2] were -4.78% and -16.8%, respectively. The viability increase in assay [3] is -1.97%. For the same compound, the viability is 102% in assay [4] and 94.3% in assay [5]. Further, the inhibition in assay [6] was 1.37%.

In the case of `Cc1ccc(CNC(=O)CS(=O)Cc2nc(-c3ccccc3C)oc2C)cc1` (stereo unspecified), the growth inhibition was -3.71% in assay [1] and 1.06% in assay [2]. Further, the viability increase in assay [3] was 0.04%. The viability was 90.3% in assay [4] and 98.4% in assay [5]. Also, the inhibition in assay [6] was 1.06%.

As for `CCc1ccccc1S(=O)(=O)Cc1ccc(C(=O)N2CCN(c3ccccc3OC)CC2)o1`, the growth inhibition is -12.5% in assay [1] and -21.1% in assay [2]. The viability increase in assay [3] is -2.86%. For the same compound, the viability is 37% in assay [4] and 43.5% in assay [5]. In addition, the inhibition in assay [6] is 1.31%.

In the case of `CN1CSC2=C(C#N)C(c3cccc(OCc4ccccc4)c3)CC(=O)N2C1` (stereo unspecified), the growth inhibition in assay [1] was -5.43%; in assay [2], 20.4%. The viability increase in assay [3] is -4.67%. Further, the viability was 85.7% in assay [4] and 88.5% in assay [5]. Further, in assay [6], the inhibition was 0.785%.

On to `Cc1cc(NC(=O)c2noc3c2CCc2ccccc2-3)n(-c2ccccc2)n1`, for which the growth inhibition in assay [1] was -11.9%; in assay [2], -2.05%. Further, the viability increase in assay [3] is -2.71%. The viability in assay [4] is 94.9%; in assay [5], 98.3%. Also, the inhibition in assay [6] was 2.88%.

As to `COc1ccc(OC)c(-c2cc(C(=O)N3CCN(c4ccccc4)CC3)no2)c1`, the growth inhibition in assay [1] was -11.8%; in assay [2], 20.3%. In assay [3], the viability increase is -2.36%. The viability in assay [4] was 96.9%; in assay [5], 88.8%. In addition, the inhibition in assay [6] is 1.72%.

As for `Cc1cccc(C)c1OCc1nnc(SCC(=O)Nc2nccs2)o1`, the growth inhibition is -0.12% in assay [1] and 0.57% in assay [2]. The viability increase in assay [3] was -1.15%. Further, the viability is 94% in assay [4] and 87.4% in assay [5]. Further, the inhibition in assay [6] was 2.88%.

On to `CN(C)c1ccc(CN(C)C2CCCCC2)cc1`, for which the growth inhibition in assay [1] is 2.59%; in assay [2], -6.2%. For the same compound, in assay [3], the viability increase is -1.65%. Besides, the viability in assay [4] is 93.1%; in assay [5], 89.7%. Moreover, in assay [6], the inhibition was 1.46%.

For `CN(C)c1ccc(-c2noc(C3CCN(S(=O)(=O)c4cccc(Cl)c4)CC3)n2)cc1`, the growth inhibition in assay [1] was -5.86%; in assay [2] it was -11.7%. For the same compound, in assay [3], the viability increase was 3.01%. In addition, the viability was 82.5% in assay [4] and 94.2% in assay [5]. Moreover, the inhibition in assay [6] is 2.6%.

On to `Nc1ccc(S(=O)(=O)N2CCCc3ccccc32)cc1`, for which the growth inhibition is -18.7% in assay [1] and -24% in assay [2]. Also, in assay [3], the viability increase was -3.42%. Further, the viability in assay [4] and in assay [5] was 83% in each case. Moreover, the inhibition in assay [6] was 1.49%.

Turning to `Cc1ccc(Cl)cc1N1CCN(C(=O)CCS(=O)(=O)c2cccc3nonc23)CC1`, the figures for the growth inhibition in assay [1] and in assay [2] were 3.25% and -4.52%, respectively. Further, the viability increase in assay [3] is -3.47%. Besides, the figures for the viability in assay [4] and in assay [5] were 79.5% and 75.4%, respectively. For the same compound, the inhibition in assay [6] was 0.805%.

Turning to `COc1cc2c(cc1OC)C(c1ccccc1)N(C(=O)c1ccco1)CC2` (stereo unspecified), the values for the growth inhibition in assay [1] and in assay [2] were -21.2% and -17.6%, respectively. Moreover, the viability increase in assay [3] was -3.16%. Also, the results for the viability in assay [4] and in assay [5] were 68.4% and 63.5%, respectively. In addition, the inhibition in assay [6] is 2.55%.

On to `Cc1cccc(N2CCN(C(=O)c3cc4c(C)nc5ccccc5c4o3)CC2)c1C`, for which the growth inhibition in assay [1] is -8.18%; in assay [2], -1.81%. Besides, the viability increase in assay [3] was 4.84%. Besides, the viability in assay [4] was 71.7%; in assay [5], 78.2%. The inhibition in assay [6] is -1.31%.

As to `O=C(Cn1cc2c(n1)CCCCC2)NCCCN1CCOCC1`, the results for the growth inhibition in assay [1] and in assay [2] were -9.29% and -6.7%, respectively. In assay [3], the viability increase was 0.92%. For the same compound, the viability in assay [4] was 112%; in assay [5], 99.8%. Besides, in assay [6], the inhibition is 2.08%.

As to `Cc1ccccc1S(=O)(=O)Cc1ccc(C(=O)N2CC(C)CC(C)C2)o1` (stereo unspecified), the values for the growth inhibition in assay [1] and in assay [2] were -18.1% and -32%, respectively. Also, the viability increase in assay [3] is -0.61%. For the same compound, the viability in assay [4] was 103%; in assay [5], 90.2%. In addition, in assay [6], the inhibition was -0.465%.

As for `Cc1cc(C)n(-c2nc3ccccc3nc2Nc2ccc3c(c2)OCO3)n1`, the growth inhibition in assay [1] is -18.7%; in assay [2], 1.25%. Besides, the viability increase in assay [3] was 6.2%. In addition, the results for the viability in assay [4] and in assay [5] were 87.7% and 81.7%, respectively. The inhibition in assay [6] was 6.39% (active).

As to `CCOc1ccccc1NC1c2ccccc2C(=O)N1c1ccc(C)cn1` (stereo unspecified), the growth inhibition was -14.3% in assay [1] and 3.06% in assay [2]. In assay [3], the viability increase was -1.37%. Besides, the viability was 88.2% in assay [4] and 88% in assay [5]. In addition, the inhibition in assay [6] is 0.395%.

Take `CCOC(=O)c1[nH]c(C)c(C(=O)N2CCOCC2)c1C`: the growth inhibition in assay [1] was -6.62%; in assay [2], -4.17%. In assay [3], the viability increase is -0.92%. Moreover, the viability in assay [4] is 109%; in assay [5], 104%. In assay [6], the inhibition is 3.29%.

Regarding `COc1ccc(OCCn2c(NC(=O)c3ccco3)nc3ccccc32)cc1`, the growth inhibition in assay [1] is 2.63%; in assay [2], 9.83%. Also, the viability increase in assay [3] is -6.84%. The viability in assay [4] is 56.9%; in assay [5], 57.9%. Also, the inhibition in assay [6] is 3.36%.

Source of the values: PubChem BioAssay.
